Test results as given in PubChem BioAssay (NCI).
About 83,000 compounds went through this panel and 20% of them were active in at least one assay; those are over-represented in the sample as a whole.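 The test compound was applied at a single concentration to cells in 96-well plates for 48 hours, and percent growth was recorded.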 A number with no mark means an inactive call. The source made the active and inactive calls. The calls were made as follows: active = growth percent below 10; inactive = the rest.

What was measured:
Assay in all cases: NCI-60 one-dose screen, 48 h (100 = growth as untreated, 0 = no growth, -100 = all killed)
Details in all cases: 10 µM unless noted
NCI-H226 lung = test system: NCI-H226 lung
NCI-H322M lung = test system: NCI-H322M lung
HOP-62 NSCLC = test system: HOP-62 NSCLC
NCI-H460 lung = test system: NCI-H460 lung
HOP-92 NSCLC = test system: HOP-92 NSCLC
NCI-H522 lung = test system: NCI-H522 lung
A549/ATCC NSCLC = test system: A549/ATCC NSCLC
786-0 renal = test system: 786-0 renal
COLO 205 colon = test system: COLO 205 colon
NCI-H23 lung = test system: NCI-H23 lung

Structure (SMILES)	growth (NCI-H226 lung)	growth (NCI-H322M lung)	growth (HOP-62 NSCLC)	growth (NCI-H460 lung)	growth (HOP-92 NSCLC)	growth (NCI-H522 lung)	growth (A549/ATCC NSCLC)	growth (786-0 renal)	growth (COLO 205 colon)	growth (NCI-H23 lung) [%]
COc1cc2oc(-c3cccc(C(=O)Nc4ccc(Cl)cc4)c3)cc(=O)c2c(OCC(=O)N[C@@H](Cc2ccccc2)C(=O)O)c1OC	102%	103%	120%	111%	124%	96.3%	106%	102%	119%	–
C#CCOc1cc(N(CC)CC)ccc1C(C(=O)NC(C)(C)C)N(C(=O)C1CCc2cc(F)ccc2O1)c1ccc(F)c(Cl)c1 (configuration not stated)	62.8%	89.5%	77.5%	53.2%	48.2%	60.5%	65.9%	58.7%	63.1%	–
CC1(C)CC[C@]2(C(=O)O)CC[C@]3(C)C(=CCC4[C@@]5(C)C[C@@H](O)[C@@H]6OC(c7ccccc7F)OC[C@@]6(C)C5CC[C@]43C)C2C1 (some centres not stated)	27.9%	13.5%	22.1%	3.39% (active)	5.75% (active)	5.45% (active)	14.2%	16.8%	-44% (active)	–
COc1ccc(C(=O)/C=C/c2ccc(OC)c(OCc3ccccc3)c2)cc1OC	13.9%	13.5%	38.2%	4.04% (active)	26.3%	-10.7% (active)	8.7% (active)	24.5%	20.1%	–
COc1ccc2[nH]cc(-c3cc(N)n4nc(-c5cn(C)c6ccccc56)cc4n3)c2c1	-19.3% (active)	-97.2% (active)	-66.4% (active)	-1.01% (active)	-71% (active)	-75.9% (active)	-75.6% (active)	-87.6% (active)	-84.7% (active)	–
COc1c(F)ccc(C(=O)Nc2ccc3nc(NC(=O)C4CCCN(S(=O)(=O)c5ccc(Br)s5)C4)sc3c2)c1F (configuration not stated)	75.1%	97.9%	104%	–	–	74.2%	79.7%	61.5%	101%	82.7
COc1ccc2c(c1)c(-c1cc(N)n3nc(-c4cn(C)c5ccccc45)cc3n1)cn2C	-44% (active)	-42.2% (active)	-59.6% (active)	-44.5% (active)	-75.2% (active)	-64.4% (active)	-44.6% (active)	-88.3% (active)	-83% (active)	–
COc1cc2c(c(OC)c1OC)C(=O)CC(c1cccc(NC(=O)c3cc(NC(=O)[C@H](C)N)ccc3Cl)c1)O2 (some centres not stated)	48.9%	81.2%	79.1%	51.4%	17.9%	1.34% (active)	56%	45%	74.5%	–
COc1cc(C2CC(c3ccc(S(=O)(=O)NCCNc4nc(Nc5ccc(F)cc5)nc(N(C)C)n4)cc3)=Nc3c(N)nc(N)nc3N2)cc(OC)c1OC (configuration not stated)	91.4%	86.7%	94.3%	–	–	84.2%	97.9%	75.3%	104%	93.5
C#CCOc1cc(N(CC)CC)ccc1C(C(=O)NC(C)(C)C)N(C(=O)C1CCc2cc(F)ccc2O1)c1ccc(F)cc1 (configuration not stated)	43.5%	70.6%	70.2%	36.7%	39.8%	43.1%	39.8%	52.8%	32.4%	–
COc1cc(-c2nc3ccc(C)cc3[nH]2)ccc1OCc1nnc(-c2ccc(Br)cc2)o1	57.5%	65.6%	48%	31.3%	18.8%	8.24% (active)	49.8%	-50.8% (active)	3.01% (active)	–
COc1ccc(NC(=O)[C@@H](N)Cc2ccccc2)cc1C(=O)Nc1cccc(C2CC(=O)c3c(cc(OC)c(OC)c3OC)O2)c1 (some centres not stated)	69.8%	79.3%	86.8%	54.7%	44.4%	39.6%	68.9%	72.2%	78.4%	–
Cn1cc(NC(=O)c2cc(NC(=O)c3ccc(/C=C/c4ccccc4)cc3)cn2C)cc1C(=O)NCCCN1CCOCC1	77.4%	69.9%	90.9%	–	–	17.6%	26.9%	27.9%	-78.6% (active)	66.7
C#CCOc1cc(N(CC)CC)ccc1C(C(=O)NC(C)(C)C)N(C(=O)C1CCc2cc(F)ccc2O1)c1ccccc1Br (configuration not stated)	63.8%	86.3%	73.3%	52.3%	56.4%	47.6%	54.2%	59.4%	46.9%	–
COc1ccc(/C=C/c2nc3ccccc3c(=O)n2CC(=O)Nc2ccc(OC)cc2)cc1	61.1%	83.3%	51.7%	–	–	70.3%	46.9%	-12.7% (active)	87.8%	53.9
COc1ccc(NC(=O)Nc2ccc(OCc3ccc(F)cc3)cc2)cc1	12.4%	65.8%	44.5%	46%	21.3%	65.1%	58.9%	29.3%	97.7%	–
COc1ccc(NC(=O)[C@H](C)N)cc1C(=O)Nc1cccc(C2CC(=O)c3c(cc(OC)c(OC)c3OC)O2)c1 (some centres not stated)	85.5%	96.9%	113%	96.9%	69.4%	81.7%	93.4%	91.1%	115%	–
CC(C)CCNC(=O)N/C(N)=N/c1nc2ccccc2s1	52.1%	83.1%	73.6%	–	–	54.2%	64.6%	80.9%	103%	46.9
Cc1cc(C)cc(NC(=O)Cn2cc(COn3nnc4ccccc43)nn2)c1	101%	99.3%	115%	114%	117%	95.6%	107%	101%	117%	–
COc1ccc2oc(=O)c(C3(C)NC(=O)c4c(/C=C/C(=O)OC(C)(C)C)cccc4N3)cc2c1 (configuration not stated)	44.7%	66.9%	61%	47.2%	32.9%	27.8%	27.3%	66.7%	44.9%	–
O=C(c1ccccc1)c1ccc2nc(-c3ccc(F)cc3)[nH]c2c1	25.4%	97.2%	83.5%	51.4%	90.5%	-59.7% (active)	82.2%	39%	85.8%	–
C#CCOc1cc(N(CC)CC)ccc1C(C(=O)NC(C)(C)C)N(C(=O)C1CCc2cc(F)ccc2O1)c1ccccc1F (configuration not stated)	34.4%	72.2%	49.5%	30.1%	18.6%	31.2%	35.2%	44.1%	12.9%	–
COc1cc2nc(SCc3ccccc3)n(-c3ccc(Cl)cc3)c(=O)c2cc1OC	-27.3% (active)	3.77% (active)	-69.2% (active)	-47.6% (active)	-30.2% (active)	-0.701% (active)	-50.6% (active)	-57.2% (active)	3.25% (active)	–
Nc1nc(-c2ccccc2)c(N=Nc2ccc([N+](=O)[O-])cc2Cl)s1	77.5%	101%	101%	74.1%	41.1%	48.8%	89.8%	94.9%	97.6%	–
O=[N+]([O-])c1ccc(/C=C/c2nc3ccccc3n3c(=S)[nH]nc23)cc1	65.3%	84.1%	80.2%	78%	68.2%	63.6%	77%	102%	104%	–
Cc1ccc(C(=O)C(c2c[nH]c3ccccc23)c2c[nH]c3ccccc23)cc1	38.9%	81.8%	89.9%	-6.44% (active)	89.9%	-1.59% (active)	49%	32%	-45.7% (active)	–
Nc1nc(-c2ccccc2)c(N=Nc2ccc(Cl)cc2[N+](=O)[O-])s1	77.4%	94.2%	90.9%	105%	68%	82.7%	95.3%	93.4%	101%	–
COC(=O)/C=C/c1cccc2c1C(=O)NC(C)(c1cc3ccccc3oc1=O)N2 (configuration not stated)	63.1%	93.7%	72.4%	44.5%	50.7%	62%	67.9%	58.9%	63.1%	–
